Assay [1] in a line: qHTS Assay for Identifying Gametocytocidal Compounds (AID 743244; active = well fitted curve in the direction sought with a large enough effect;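 also: % is scaled to controls: 0 for no effect and ±100 for the full control effect; actives lower the fluorescent signal which means gametocytes are killed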). The conditions noted are these: P. falciparum 3D7 stage III-V gametocytes, alamarBlue, 72 h; max response: stronger effect = lower value. The essentials:
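3D7 gametocytes, stages III–V, 20,000/well; cpd 72 h, 37 °C/5% CO2; + alamarBlue 24 h; fluor. Ex 525/Em 598.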
A general note: In qHTS, concentration-response curves come from the screen itself.

Assay [2] in a line: qHTS profiling of the MIPE4 collection as inhibitors of Plasmodium falciparum (3D7) proliferation (AID 743344).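 Also: scaled between DMSO vehicle wells and 0.29 µM artemisinin as full inhibition.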 To be noted: P. falciparum 3D7 in erythrocytes, SYBR Green DNA fluorescence, 72 h; at 28.5 µM (top of the series) unless noted. The essentials:
(§1)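 Erythrocytes infected with P. falciparum (0.3% parasitemia, 2.5% hematocrit) incubated with compounds 72 h at 37 C, 5% CO2. Lysis with saponin/Triton buffer containing SYBR Green I, overnight at room temperature in the dark; DNA fluorescence (485/535 nm) normalised to 0.29 uM artemisinin and DMSO.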

Assay [3] is described as follows: qHTS profiling of the MIPE4 collection as inhibitors of Plasmodium falciparum (DD2) proliferation (Rep 2) (AID 743346). The conditions noted are these: P. falciparum Dd2 in erythrocytes, SYBR Green DNA, 72 h; at 28.5 µM (top of the series) unless noted. The essentials:
as §1

Assay [4] in a line: qHTS profiling of the MIPE4 collection as inhibitors of Plasmodium falciparum (HB3) proliferation (AID 743347).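 Also: plate controls were DMSO vehicle wells for no effect and artemisinin wells for full effect.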 The conditions noted are these: P. falciparum HB3 in erythrocytes, SYBR Green DNA, 72 h; at 28.5 µM (top of the series) unless noted. The essentials: as §1
The conditions of assay [5]: Ebola virus entry assay, green fluorescence channel.
For assay [6] the following is noted: Ebola virus entry assay, blue channel fluorescence.
The conditions of assay [7]: Ebola virus entry assay, green fluorescence channel. This is another data set of the same source.
The conditions of assay [8]: Ebola virus entry assay, ratio channel readout.
The conditions of assay [9]: Ebola virus entry assay, ratio channel.
The target of assay [10] is T1, Hexokinase-4 (Homo sapiens) + Glucokinase regulatory protein (Homo sapiens) (UniProt P35557+Q14397). Briefly: qHTS assay for inhibitors of recombinant human GCK-GKRP interaction: ADP-Glo assay (AID 743206; active = well fitted curve in the direction sought with a large enough effect;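 also: plate controls were DMSO plus enzyme for no effect and no enzyme for full effect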). The essentials:
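GST-GCK and FLAG-GKRP (15 nM each in the dispensed mix, with 2 uM S6P) react with 0.4 mM ATP and 5 mM glucose (final) in Hepes pH 7.6 for 60 min at room temperature. ADP is measured by ADP-Glo luminescence.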

For assay [11], the target named is T1, Hexokinase-4 (Homo sapiens) + Glucokinase regulatory protein (Homo sapiens). Put plainly: qHTS assay for inhibitors of recombinant human GCK-GKRP interaction: HTRF assay (AID 743207; active = well fitted curve in the direction sought with a large enough effect;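 also: 0% = DMSO with GCK present and -100% = DMSO wells lacking GCK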). The essentials: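 5 nM GST-GCK + 5 nM FLAG-GKRP + 2 uM S6P, pH 7.1 buffer (25 mM Hepes, 2 mM MgCl2, 25 mM KCl, 1 mM DTT, Tween/BSA); pin-transferred cpd; anti-FLAG XL665/anti-GST K; 60 min RT; HTRF.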

The conditions of assay [12]: Ebola virus entry assay, blue channel fluorescence. This is another data set of the same source.

Values joined by “and” are separate entries in the source; they are usually repeats but may differ in a detail not shown here. Equal values may be shown once. Inconclusive results are not listed. For some assays here: Entries with a potency or affinity are not part of this list. Active and inactive are the calls of the source.

Experimental findings from PubChem BioAssay (NCATS) are described below.
For efficacy in this document: 0% is about no effect.

T1 sequence (P35557 whole entry, looked up): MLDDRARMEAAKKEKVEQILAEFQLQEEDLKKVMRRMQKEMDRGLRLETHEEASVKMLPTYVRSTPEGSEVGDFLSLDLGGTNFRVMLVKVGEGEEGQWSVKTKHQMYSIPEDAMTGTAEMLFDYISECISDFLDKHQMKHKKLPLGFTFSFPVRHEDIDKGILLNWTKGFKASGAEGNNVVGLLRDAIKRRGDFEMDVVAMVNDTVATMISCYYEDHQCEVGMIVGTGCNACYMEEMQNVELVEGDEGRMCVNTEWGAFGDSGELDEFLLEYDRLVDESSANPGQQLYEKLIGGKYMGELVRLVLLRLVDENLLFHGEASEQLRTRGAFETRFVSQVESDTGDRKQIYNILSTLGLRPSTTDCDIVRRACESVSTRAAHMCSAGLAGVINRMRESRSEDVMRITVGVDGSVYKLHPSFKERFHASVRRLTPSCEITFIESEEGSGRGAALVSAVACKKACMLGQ
T1 sequence (Q14397 whole entry, looked up): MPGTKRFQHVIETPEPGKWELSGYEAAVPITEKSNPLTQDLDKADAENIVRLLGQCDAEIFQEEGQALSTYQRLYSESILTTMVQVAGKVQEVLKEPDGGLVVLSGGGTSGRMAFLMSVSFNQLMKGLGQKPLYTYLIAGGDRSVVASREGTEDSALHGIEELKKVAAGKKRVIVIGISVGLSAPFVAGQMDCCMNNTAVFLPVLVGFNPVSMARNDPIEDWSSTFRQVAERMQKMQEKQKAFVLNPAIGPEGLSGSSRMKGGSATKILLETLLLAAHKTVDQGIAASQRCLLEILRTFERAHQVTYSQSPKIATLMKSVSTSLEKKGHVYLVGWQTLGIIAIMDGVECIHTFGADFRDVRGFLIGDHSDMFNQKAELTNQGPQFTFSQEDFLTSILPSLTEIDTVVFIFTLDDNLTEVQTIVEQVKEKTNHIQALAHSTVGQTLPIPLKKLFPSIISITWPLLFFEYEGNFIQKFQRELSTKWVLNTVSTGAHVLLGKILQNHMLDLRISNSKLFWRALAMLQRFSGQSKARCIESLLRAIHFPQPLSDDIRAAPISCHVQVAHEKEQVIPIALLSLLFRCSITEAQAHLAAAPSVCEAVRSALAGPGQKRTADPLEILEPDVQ

On to `C#CCN(C)[C@H](C)Cc1ccccc1`, for which the max response in assay [1] was -11.5% (inactive). The same compound had a parasite growth, % of DMSO control in assay [2] of 92.5%. In assay [3], the parasite growth, % of control (lower = inhibition) came out at 124%. The compound further returned a growth, % of control in assay [4] of 95.7%. For the same compound, in assay [5], the efficacy was 21.9% (inactive). For the same compound, the call in assay [6], in [7] and in [8] was inactive.
Turning to `C[C@]12CC[C@@H]3c4ccc(O)cc4C[C@@H](CCCCCCCCCS(=O)CCCC(F)(F)C(F)(F)F)[C@H]3[C@@H]1CC[C@@H]2O` (stereo not given in full), the efficacy in assay [5] is 40.4% (inactive). The call in assay [6], in assay [7], in [8] and in assay [9] was inactive.
`NCC(CC(=O)O)c1ccc(Cl)cc1` (stereo not given): the outcome in assay [10], in assay [11], in assay [6], in [7] and in assay [8] was inactive. The max response in [1] was 0.281% (inactive) and 9.05% (inactive). Also, the efficacy in assay [5] was -35.7% (inactive).
Consider `CC(C)(C#N)c1cc(Cn2cncn2)cc(C(C)(C)C#N)c1`, for which, in [5], the efficacy is 15% (inactive). Further, the compound was classed as inactive in [6], in [7], in [8] and in [9].
Regarding `CC(C)CC(N(C)C)C1(c2ccc(Cl)cc2)CCC1` (stereo not given), the max response in [1] is 6.63% (inactive). Further, the parasite growth, % of DMSO control in assay [2] amounted to 90.3%. Also, the parasite growth, % of control (lower = inhibition) in [3] was determined as 137%. This compound had a growth, % of control in assay [4] of 105%. Further, in assay [5], the efficacy was -28.7% (inactive). For the same compound, the compound was called inactive in assay [6], in assay [7] and in [8].
Consider `CN(C)C(=N)N=C(N)N`, for which the efficacy in assay [5] is -14% (inactive). Besides, the compound was called inactive in [6], in assay [7], in assay [8] and in assay [9].
As to `Cc1ccc(-c2nc3ccc(C)cn3c2CC(=O)N(C)C)cc1`, the max response in assay [1] was 7.35% (inactive). In addition, in [5], the efficacy was -21.9% (inactive). Moreover, the outcome in assay [6], in assay [7] and in assay [8] was inactive.
On to `CN1C(CCl)Nc2cc(Cl)c(S(N)(=O)=O)cc2S1(=O)=O` (stereo not given), for which the efficacy in assay [5] was -11.6% (inactive). Besides, the result in [6], in [7], in assay [8] and in [9] was inactive.
Consider `CCOC(=O)[C@H](CCc1ccccc1)N[C@@H](C)C(=O)N1Cc2cc(OC)c(OC)cc2C[C@H]1C(=O)O`, for which the efficacy in assay [5] is 30.5% (inactive). The call in assay [6], in assay [7], in assay [8] and in [9] was inactive.
The compound `CC1Cc2ccccc2N1NC(=O)c1ccc(Cl)c(S(N)(=O)=O)c1` (stereo not given) had a parasite growth, % of DMSO control in assay [2] of 83.7%. Moreover, the parasite growth, % of control (lower = inhibition) in assay [3] is 84.2%. The efficacy in [5] was 11.5% (inactive). In addition, the result in assay [6], in [7] and in assay [8] was inactive.
Turning to `CC1(C)NC(=O)N(c2ccc([N+](=O)[O-])c(C(F)(F)F)c2)C1=O`, in assay [5], the efficacy was 16.8% (inactive). Further, the compound was classed as inactive in assay [7] and in assay [8].
For `Cc1ccc(-n2nc(C(C)(C)C)cc2NC(=O)Nc2ccc(OCCN3CCOCC3)c3ccccc23)cc1`, the efficacy in [5] was 134% (inactive). Further, the AC50 is 25.1 µM (active) in [12] and 20 µM (active) in [9].
`Cc1ccc(S(=O)(=O)NC(=O)NN2CCCCCC2)cc1`: the efficacy in assay [5] was -42.6% (inactive). The result in assay [7], in [8] and in assay [9] was inactive.
Turning to `COc1ccc(OC)c(C(O)CNC(=O)CN)c1` (stereo not given), the efficacy in assay [5] was 13.6% (inactive). Also, the call in assay [6], in assay [8] and in [12] was inactive.
As to `CCN(CC)C(=S)SSC(=S)N(CC)CC`, the efficacy in assay [5] was -47.8% (inactive). The compound was classed as inactive in assay [7] and in assay [8]. The AC50 in assay [12] is 7.08 µM (active); in assay [9] it was 7.94 µM (active) and 22.4 µM (active).
With `CCCCc1nc(Cl)c(CO)n1Cc1ccc(-c2ccccc2-c2nn[nH]n2)cc1`, in assay [5], the efficacy is -25.2% (inactive). The compound was classed as inactive in assay [7], in assay [8], in [12] and in assay [9].
As for `CC1=C(C(=O)O)N2C(=O)[C@@H](NC(=O)[C@H](N)c3ccc(O)cc3)[C@H]2SC1`, the efficacy in [5] is -8.88% (inactive). Also, the outcome in [7], in [8], in [12] and in assay [9] was inactive.
Turning to `N=c1nc(N2CCCCC2)cc(N)n1O`, the efficacy in assay [5] is -16.3% (inactive). The call in assay [7] and in [8] was inactive.
`CCOC(=O)[C@H](CCc1ccccc1)N[C@@H](C)C(=O)N1[C@H](C(=O)O)C[C@@H]2CCC[C@@H]21`: in assay [5], the efficacy is -29.2% (inactive). Moreover, the outcome in [6], in [8] and in assay [9] was inactive.
As for `O=c1[nH]cnc2c1ncn2[C@H]1CC[C@@H](CO)O1`, the efficacy in [5] was -19.1% (inactive). In addition, the compound was called inactive in [7].
Consider `Cc1[nH]cnc1CN1CCc2c(c3ccccc3n2C)C1=O`, for which the efficacy in assay [5] is -10.6% (inactive). Further, the compound was classed as inactive in [6], in [8], in [12] and in [9].
As for `CN[C@H]1CC[C@@H](c2ccc(Cl)c(Cl)c2)c2ccccc21`, the efficacy in [5] was -213% (inactive). In assay [7], the compound was called inactive. The AC50 is 2 µM (active) in assay [12] and 1.58 µM (active) in assay [9].
Consider `O=C(CCCN1CCC(O)(c2ccc(Cl)cc2)CC1)c1ccc(F)cc1`, for which the efficacy in assay [5] was 61.7% (inactive). For the same compound, the compound was called inactive in assay [7] and in assay [8]. Moreover, the AC50 in assay [12] and in [9] was 10 µM (active) each time.
For the compound `CCCCc1oc2ccccc2c1C(=O)c1cc(I)c(OCCN(CC)CC)c(I)c1`, in assay [5], the efficacy is 105% (inactive). Further, in assay [7], the compound was called inactive. Also, the AC50 is 3.55 µM (active) in assay [12] and 2.82 µM (active) in assay [9].
As for `COc1ccccc1OCCNCC(O)COc1cccc2[nH]c3ccccc3c12` (stereo not given), the efficacy in assay [5] is 67.7% (inactive). The concentration at half-maximal activity (AC50) is 11.2 µM (active) in [6] and 2.24 µM (active) in [9]. For the same compound, the result in [8] was inactive.
Consider `CCCc1nc2c(C)cc(-c3nc4ccccc4n3C)cc2n1Cc1ccc(-c2ccccc2C(=O)O)cc1`, for which, in [5], the efficacy is 21.4% (inactive). The call in assay [12] and in assay [9] was inactive.
With `OC1(c2ccc(Cl)c(C(F)(F)F)c2)CCN(CCCC(c2ccc(F)cc2)c2ccc(F)cc2)CC1`, the efficacy in assay [5] is -169% (inactive). In addition, the AC50 in assay [12] is 5.01 µM (active); in [9] it was 2.82 µM (active).
On to `CNCCC(Oc1ccc(C(F)(F)F)cc1)c1ccccc1` (stereo not given), for which the efficacy in assay [5] is -180% (inactive). In addition, the AC50 in assay [6] was 14.1 µM (active); in assay [12] it was 8.91 µM (active); in assay [9] it was 3.55 µM (active). For the same compound, the result in assay [8] was inactive.
Consider `Cn1ccc2cc3c(cc21)CCN3C(=O)Nc1cccnc1`, for which, in assay [5], the efficacy is -35.6% (inactive). Further, the result in assay [12] and in [9] was inactive.
For `NC(=O)c1cn(Cc2c(F)cccc2F)nn1`, the efficacy in [5] is -11.2% (inactive). Also, the compound was called inactive in [6], in assay [8] and in assay [12].
On to `O=c1[nH]cc(F)c(=O)[nH]1`, for which, in assay [2], the parasite growth, % of DMSO control was determined as 42.1%. The parasite growth, % of control (lower = inhibition) in assay [3] is 44.8%. Besides, the growth, % of control in [4] came to 85.2%. Further, the efficacy in [5] is 26.1% (inactive). Besides, the outcome in assay [6], in [7] and in assay [9] was inactive.
Regarding `CC(C)Oc1ccc2c(=O)c(-c3ccccc3)coc2c1`, in assay [5], the efficacy is 27.1% (inactive) and 23.5% (inactive). For the same compound, the call in assay [12] and in assay [9] was inactive.
On to `Cc1ncc([N+](=O)[O-])n1CCO`, for which the efficacy in assay [5] is -56.3% (inactive). The result in [7], in assay [8] and in [9] was inactive.
As to `Cn1cc[nH]c1=S`, in [5], the efficacy is -16% (inactive). Also, the compound was called inactive in assay [7], in [12] and in assay [9].

The AC50 is the concentration giving half of the maximal activity seen.
